Data published in ChEMBL document CHEMBL1157539, “Thousands of chemical starting points for antimalarial lead identification” (Nature, 2010).

Assays:
Format in all cases: functional
Plasmodium falciparum [1] = assay: GSK_TCMDC: Inhibition of Plasmodium falciparum 3D7 in whole red blood cells, using parasite LDH activity as an index of growth. Test compounds present at 2uM
Plasmodium falciparum [2] = assay: GSK_TCMDC: Inhibition of Plasmodium falciparum Dd2 in whole red blood cells, using parasite LDH activity as an index of growth. Test compounds present at 2uM
HepG2 = assay: GSK_TCMDC: Percent inhibition of human HepG2 cell line. Test compounds present at 10uM.

SMILES	Inhibition (Plasmodium falciparum [1]) [%]	Inhibition (Plasmodium falciparum [2]) [%]	Inhibition (HepG2) [%]
COc1ccc2[nH]ccc(=NN=Cc3ccccc3)c2c1	100	99	0
Cl.O=c1cc(NCCCNCc2ccc(Cl)c(Cl)c2)[nH]c2ccc(Oc3ccccc3)cc12	92	29	1
NC(=O)c1ccccc1OCC(=O)Nc1ccc(-c2cccc(-c3nc4cc(C(F)(F)F)ccc4[nH]3)c2)cc1	100	11	51
Cc1ccc(CNC(=O)[C@H](Cc2ccccc2)Nc2ccnc(NCC3CCCCC3)n2)cc1.O=C(O)C(F)(F)F	92	61	84
O=c1cc(NCCCNCc2ccc(C(F)(F)F)c(F)c2)[nH]c2ccccc12	93	26	5
O=C(Nc1ccc(F)cc1)NC1CCN(c2ccnc3ccccc23)C1.O=C(O)C(F)(F)F (centres undefined)	92	2	9
CC1CCCN(C(=O)c2cc(-c3ccccn3)nc3c(Cl)cccc23)C1 (centres undefined)	86	9	2
Clc1ccc(Cc2nc3ccccc3[nH]2)cc1Cl	98	2	5
CCOc1cc(/C=N/Nc2nc3ccccc3[nH]2)ccc1OCc1ccc([N+](=O)[O-])cc1	100	1	2
O=C(N[C@H]1CCN(CCc2ccc(O[C@H]3CCNC3)c(Cl)c2)C1)c1ccc(Cl)c(Cl)c1.O=C(O)C(F)(F)F	100	0	26
COCCCNc1nc2cc(OC)c(OC)cc2c2nc(-c3ccccc3)nn12	95	97	6
CS(=O)(=O)c1ccc2c(c1)CCN(CCC1CCC(NC(=O)c3cc4cccc(Br)c4[nH]3)CC1)CC2 (centres undefined)	92	7	27
CNC(=O)c1cnc(Nc2ccc(N3CCN(C)CC3)cc2)nc1Nc1cccc(OC)c1.O=C(O)C(F)(F)F	100	100	19
Cl.c1ccc(Cn2nnnc2-c2cccc(Nc3ccnc4cc(-c5nccs5)ccc34)c2)cc1	87	46	51
CCC[C@@H]([C@@H](Cc1ccc(C)s1)C(=O)N[C@@H](CNC(C)=O)C(=O)Nc1nccs1)N(O)C=O	97	96	0
COc1ccc2c(=O)c3ccc(OC)cc3[nH]c2c1	93	75	12
CCN(CC)CC#Cc1ccc2[nH]c(C)c(Cl)c(=O)c2c1	96	95	11
Cl.O=C(/C=C/c1cccc(Cl)c1)Nc1ccc2nc(CN3CCCC3)ccc2c1	99	42	47
Br.CC1(C)NC(N)=NC(=N)N1OCCCOc1ccc([N+](=O)[O-])cc1	94	80	68
CC(=O)Nc1ccc(C(=O)Nc2cccc(-c3ccc(-c4nc5cccc(C)c5[nH]4)cc3)c2)cn1	100	94	25
Cc1ccc2c(c1C)NC(=O)C21NN=C(c2ccccc2)S1 (centres undefined)	97	65	31
COc1ccc(NC(=O)[C@H](Cc2ccccc2)Nc2cc(C)nc(NCCc3ccc(F)cc3)n2)cc1.O=C(O)C(F)(F)F	100	82	17
O=C(NCc1ccccc1)NC1CCN(c2ccnc3cc(Cl)ccc23)C1.O=C(O)C(F)(F)F (centres undefined)	94	99	13
COc1ccc2ncc(C)c(CCN3CCC(NCc4ccc5c(n4)NC(=O)CS5)CC3)c2c1.Cl	100	53	14
N=C(/N=C(/NCCCCCCN/C(=N\C(=N)Nc1ccc(Cl)cc1)N1CCOCC1)N1CCOCC1)Nc1ccc(Cl)cc1	93	91	0
COc1ccc2nccc([C@@H](O)CN3CCC(NC(=O)[C@@H]4Cc5ccccc5CN4C(=O)OC(C)(C)C)CC3)c2c1	92	61	15
O=C(Nc1ccc(Oc2ccccc2)cc1)N(Cc1ccc(-c2ccc(CN3CCNCC3)cc2)cc1)C1CCN(Cc2ccccc2)CC1.O=C(O)C(F)(F)F	100	73	31
CC1CCN(CCNC(=O)c2ccc3c(=O)n(Cc4ccc(Cl)cc4)c(=S)[nH]c3c2)CC1	100	75	6
